Measurements from the supplement of paper PMC12669032.
A number with no mark means an inactive call.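 How the source made its calls: active = AUC reduced over 20% with Padj below 0.05 in at least 2 of 3 replicates; inactive = otherwise.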

Key:
Assay in all cases: growth AUC relative to DMSO control (median of replicates) (fraction); higher = more growth (less inhibition), active = hit call of the paper
Conditions in all cases: 20 µM; 24 h
Coprococcus comes = system: Coprococcus comes
Outline: (§1)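 Gut bacteria were grown singly in mGAM at 37 °C without oxygen, from OD600 0.05, alongside 20 µM compound in 1% DMSO, and OD600 was read each hour for 24 h. Area under the growth curve was normalised to the median of solvent-only wells per plate, or to row and column medians on the industrial chemical plate. The minimum OD was set to 0 beforehand, and the reported value is the median of three biological replicates grown on separate days.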

Escherichia coli ED1a = system: Escherichia coli ED1a
Outline: as §1

Escherichia coli IAI1 = system: Escherichia coli IAI1
Outline: as §1

Eubacterium rectale = system: Eubacterium rectale
Outline: as §1

[1] = system: Fusobacterium nucleatum subsp. animalis
Outline: as §1

Lactobacillus gasseri = system: Lactobacillus gasseri
Outline: as §1

Lactobacillus paracasei = system: Lactobacillus paracasei
Outline: as §1

Odoribacter splanchnicus = system: Odoribacter splanchnicus
Outline: as §1

[2] = system: Parabacteroides distasonis
Outline: as §1

Parabacteroides merdae = system: Parabacteroides merdae
Outline: as §1

Roseburia intestinalis = system: Roseburia intestinalis
Outline: as §1

Streptococcus salivarius = system: Streptococcus salivarius
Outline: as §1

| Structure (SMILES) | growth AUC (Coprococcus comes) | growth AUC (Escherichia coli ED1a) | growth AUC (Escherichia coli IAI1) | growth AUC (Eubacterium rectale) | growth AUC [1] | growth AUC (Lactobacillus gasseri) | growth AUC (Lactobacillus paracasei) | growth AUC (Odoribacter splanchnicus) | growth AUC [2] | growth AUC (Parabacteroides merdae) | growth AUC (Roseburia intestinalis) | growth AUC (Streptococcus salivarius) |
| --- | --- | --- | --- | --- | --- | --- | --- | --- | --- | --- | --- | --- |
| COC(=O)Cc1cccc2ccccc12 | 0.997 | 0.969 | 0.968 | 1.07 | 0.996 | 0.924 | 0.974 | 1.08 | 0.986 | 0.995 | 1.04 | 1.01 |
| Cc1cc(C)cc(OCC(C)Nc2nc(N)nc(C(C)(C)F)n2)c1 (stereo not given) | 0.958 | 0.948 | 0.956 | 1.05 | 0.813 | 0.974 | 0.993 | 0.992 | 0.835 | 0.87 | 0.971 | 0.967 |
| CC(C)Nc1nc(N)nc(Cl)n1 | 1.01 | 1.01 | 1.05 | 1.01 | 1.05 | 0.98 | 0.96 | 1.06 | 1.06 | 1.04 | 1.06 | 0.988 |
| COC(=O)CCCOc1ccc(Cl)cc1Cl | 0.968 | 0.983 | 0.958 | 1.1 | 0.966 | 0.916 | 0.916 | 0.925 | 0.791 | 0.97 | 0.887 | 0.931 |
| COc1nc(OC)nc(C(=O)c2cccc(F)c2N(C)S(=O)(=O)C(F)F)n1 | 1.03 | 0.999 | 0.986 | 1.18 | 1.05 | 1.02 | 0.977 | 0.892 | 1.03 | 0.927 | 1.01 | 1.02 |
| CCS(=O)(=O)c1nnc(N(C)C(=O)NC)s1 | 0.938 | 0.984 | 0.99 | 0.976 | 1.01 | 1.04 | 0.851 | 0.992 | 1.06 | 1.01 | 1 | 0.99 |
| FC(F)(F)c1cccc(C(c2ccccc2)(c2ccccc2)n2cncn2)c1 | 0.713 | 0.975 | 0.959 | 0.646 (active) | 0.899 | 0.851 | 1.11 | 1.03 | 0.842 | 0.619 (active) | 0.911 | 0.94 |
| NS(=O)(=O)[O-].[NH4+] | 1.06 | 1.03 | 1.02 | 1.09 | 1.09 | 0.996 | 0.997 | 0.988 | 1.02 | 1.06 | 1.06 | 1.01 |
| c1ccc2c(c1)ccc1ccccc12 | 0.965 | 1.01 | 1.01 | 1.01 | 0.985 | 0.994 | 0.999 | 1.01 | 1.04 | 1.01 | 0.993 | 0.997 |
| CCCOC(=O)c1ccc(O)cc1 | 1 | 0.986 | 0.971 | 0.951 | 0.985 | 1.06 | 1.01 | 0.945 | 1.01 | 0.988 | 1 | 0.979 |
| O=C(Nc1ccc(F)cc1)c1cccc(Oc2cccc(C(F)(F)F)c2)n1 | 0.993 | 0.95 | 0.95 | 1.02 | 0.927 | 0.87 | 0.927 | 1.07 | 0.905 | 0.911 | 0.918 | 0.956 |
| CC(C)c1cccc2c(=O)c3ccccc3sc12 | 0.979 | 1.03 | 1.04 | 1 | 1.19 | 0.968 | 1.05 | 1.05 | 0.952 | 0.885 | 1.02 | 1.05 |
| CCOCN(C(=O)C(=O)O)c1c(C)cccc1CC | 1.01 | 1 | 0.996 | 0.989 | 1.03 | 0.989 | 1.05 | 0.991 | 1.02 | 1.01 | 0.996 | 1.04 |
| Clc1ccc(CSc2ccc(Cl)cc2)cc1 | 1.03 | 1 | 0.989 | 1.05 | 1.07 | 0.98 | 1.02 | 1.07 | 1 | 0.979 | 0.965 | 1.01 |
| CCNc1nc(NC(C)(C)C)[nH]c(=O)n1 | 0.988 | 1.02 | 0.987 | 1.03 | 0.99 | 0.899 | 1.04 | 0.948 | 1.01 | 0.994 | 1.03 | 1.03 |
| Cc1nn(C)c(Oc2ccccc2)c1/C=N/OCc1ccc(C(=O)OC(C)(C)C)cc1 | 0.996 | 0.984 | 0.991 | 0.907 | 0.973 | 0.901 | 1.01 | 1.01 | 1.03 | 0.925 | 0.924 | 0.993 |
| CCCCCCCC/C=C\CCCCCCCC(N)=O | 0.869 | 0.991 | 0.953 | 1.14 | 1.02 | 0.962 | 1.02 | 1.04 | 0.96 | 0.955 | 0.933 | 0.952 |
| COCCCNc1nc(NC(C)C)nc(SC)n1 | 0.963 | 1.01 | 0.986 | 0.914 | 0.904 | 1.04 | 0.943 | 0.954 | 1.01 | 0.992 | 0.995 | 0.969 |
| CCC(C)Nc1nc(N)nc(Cl)n1 (stereo not given) | 0.981 | 1 | 1.01 | 1.05 | 1.03 | 0.996 | 1.02 | 0.976 | 1.01 | 1.03 | 0.998 | 0.987 |
| FC(F)(F)/N=C1\SC(=Nc2ccccc2)N(c2ccccc2)\C1=N\C(F)(F)F | 0.983 | 0.962 | 0.96 | 1.3 | 0.653 | 0.903 | 1.09 | 1.13 | 0.949 | 0.908 | 0.922 | 0.946 |
| Cc1[nH]n(C)c(=O)c1C(=O)c1ccc(C(F)(F)F)cc1S(C)(=O)=O | 0.991 | 1.01 | 1.08 | 0.972 | 1.01 | 1.02 | 1.03 | 1.02 | 1.04 | 0.974 | 1.01 | 1.03 |
| CC(C)CCCCCCc1ccc(O)cc1 | 1.01 | 1.02 | 1.01 | 0.879 | 1.16 | 0.948 | 1.03 | 1.05 | 1.02 | 0.968 | 0.958 | 0.965 |
| NC(=O)c1c(Cl)cccc1Cl | 0.984 | 1.01 | 0.983 | 1.09 | 1.1 | 0.917 | 1.03 | 1.07 | 0.99 | 0.996 | 0.906 | 0.991 |
| CCc1cccc(C)c1N(C(=O)C(=O)O)C(C)COC (stereo not given) | 1.02 | 0.992 | 0.987 | 0.979 | 1.01 | 0.977 | 0.852 | 1.04 | 1.02 | 1.01 | 0.982 | 1 |
| O=S(=O)(Oc1ccc(Cl)cc1)c1ccccc1 | 0.997 | 0.981 | 0.967 | 0.874 | 0.872 | 0.99 | 1.08 | 0.987 | 0.974 | 0.957 | 0.988 | 0.955 |
